Experimental data published in PubChem BioAssay (EPA / NIEHS).
Several values for one entry are separate records, joined by “and”; a condition that tells them apart may be missing. Equal entries are not always repeated. The source holds several records for some structures; these can differ, active in one and inactive in another. Activity calls are given as the source filed them. How the source made its calls: active means hit-call score of the fitted dose curve at least 0.9, where 1 is the maximum; inactive means score below 0.9.

Key:
[1] = read-out: Monocyte Chemoattractant Protein-1 (MCP1), CCL2 (gene 6347); test: BSK_LPS_MCP1: BioMAP Diversity Plus: LPS Assay for Monocyte Chemoattractant Protein-1 (MCP1) Biomarker Activity (AID 2283081); conditions: primary human HUVEC with PBMC; actives raise or lower the signal;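 on AC50: secreted MCP-1 protein quantified by ELISA in culture supernatant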
How it was run: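 ELISA read-out of MCP-1 after 24 h chemical dosing of a human umbilical vein endothelial cell/peripheral blood mononuclear cell co-culture stimulated with LPS. Gain or loss of signal fitted relative to DMSO controls.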

[2] = BSK_LPS_PGE2: BioMAP Diversity Plus: LPS Assay for Prostaglandin E2 (PGE2) Biomarker Activity (AID 2283082); conditions: primary human HUVEC with PBMC; actives raise or lower the signal;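 on AC50: secreted prostaglandin E2 measured by ELISA in LPS-stimulated co-culture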
How it was run: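 LPS-activated HUVEC/PBMC co-culture; cmpd dosed, 24 h; PGE2 by ELISA; bidirectional fit vs DMSO; SRB (0.1%, TCA-fixed, 560 nm) in parallel plates for overt cytotox.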

[3] = read-out: Macrophage colony-stimulating factor (MCSF), CSF1 (gene 1435); test: BSK_LPS_MCSF: BioMAP Diversity Plus: LPS Assay for Macrophage colony-stimulating factor (MCSF) Biomarker Activity (AID 2283083); conditions: primary human HUVEC with PBMC; actives raise or lower the signal
How it was run: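 HUVEC + PBMC co-culture (human primary), 24 h post-dose; M-CSF by ELISA; gain/loss of signal fitted bidirectionally vs DMSO baseline.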

[4] = read-out: Tissue Factor, F3 (gene 2152); test: BSK_LPS_TissueFactor: BioMAP Diversity Plus: LPS Assay for Tissue Factor Biomarker Activity (AID 2283084); conditions: primary human HUVEC with PBMC; actives raise or lower the signal
How it was run: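 HUVEC/PBMC co-culture, LPS-activated; CD142 ELISA read 24 h post-dose; bidirectional curve fit vs DMSO negative control.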

[5] = read-out: Tumor necrosis factor (Homo sapiens) (UniProt P01375); test: BSK_LPS_TNFa: BioMAP Diversity Plus: LPS Assay for Tumour Necrosis Factor alpha (TNFa) Biomarker Activity (AID 2283085); conditions: primary human HUVEC with PBMC; actives raise or lower the signal
How it was run: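 Read-out is ELISA of TNFa in primary human endothelial cell–PBMC co-cultures at 24 h after compound. Activity in either direction was fitted against DMSO.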

[6] = read-out: Vascular cell adhesion molecule 1 (VCAM1), VCAM1 (gene 7412); test: BSK_LPS_VCAM1: BioMAP Diversity Plus: LPS Assay for Vascular cell adhesion molecule 1 (VCAM1) Biomarker Activity (AID 2283086); conditions: primary human HUVEC with PBMC; actives raise or lower the signal
How it was run: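 HUVEC + PBMC co-culture, LPS system; compound 24 h; VCAM-1 by ELISA; bidirectional fit vs DMSO control; parallel SRB (0.1%, TCA-fixed, 560 nm) for cytotoxicity.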

CD40, CD40 (gene 958) = test: BSK_SAg_CD40: BioMAP Diversity Plus: SAg Assay for CD40 Biomarker Activity (AID 2283088); conditions: primary human HUVEC with PBMC; actives raise or lower the signal
How it was run: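 HUVEC/PBMC co-culture, 24 h post-dose; CD40 by ELISA, fluorescence intensity; bidirectional fit vs DMSO negative control.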

CD69, CD69 (gene 969) = test: BSK_SAg_CD69: BioMAP Diversity Plus: SAg Assay for CD69 Biomarker Activity (AID 2283089); conditions: primary human HUVEC with PBMC; actives raise or lower the signal;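 on AC50: cell surface CD69 protein quantified by ELISA with fluorescence detection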
How it was run: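 Values derive from bidirectional fitting relative to DMSO vehicle. Cells: umbilical vein endothelium plus peripheral blood mononuclear cells, treated 24 h before fluorescent ELISA for CD69.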

[7] = read-out: Monocyte Chemoattractant Protein-1 (MCP1), CCL2 (gene 6347); test: BSK_SAg_MCP1: BioMAP Diversity Plus: SAg Assay for Monocyte Chemoattractant Protein-1 (MCP1) Biomarker Activity (AID 2283090); conditions: primary human HUVEC with PBMC; actives raise or lower the signal
How it was run: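 MCP-1 levels in the endothelial–PBMC SAg co-culture were quantified by ELISA at 24 h post-dosing; both increases and decreases versus DMSO scored. Cytotoxicity monitored by SRB total protein in parallel cultures.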

[8] = read-out: E-selectin (Homo sapiens) (UniProt P16581); test: BSK_SAg_Eselectin: BioMAP Diversity Plus: SAg Assay for Eselectin Biomarker Activity (AID 2283091); conditions: primary human HUVEC with PBMC; actives raise or lower the signal
How it was run: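 E-selectin ELISA readout at 24 h post-dosing in human umbilical vein endothelial cell/PBMC co-culture; gain or loss of signal fitted relative to DMSO baseline.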

[9] = read-out: Monokine induced gamma interferon (MIG), CXCL9 (gene 4283); test: BSK_SAg_MIG: BioMAP Diversity Plus: SAg Assay for Monokine induced gamma interferon (MIG) Biomarker Activity (AID 2283092); conditions: primary human HUVEC with PBMC; actives raise or lower the signal
How it was run: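 Values reflect bidirectional fitting of ELISA-measured MIG against DMSO vehicle, taken 24 h after dosing of a co-culture of human umbilical vein endothelial cells and peripheral blood mononuclear cells.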

[10] = BSK_SAg_PBMCCytotoxicity: PBMC Cytotoxicity Assessment in the BioMAP Diversity Plus: SAg Assay (AID 2283093); conditions: primary human HUVEC with PBMC;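 further: PBMC viability measured as Alamar Blue reduction fluorescence at 546/580 nm; fitted both ways against DMSO so a hit may be loss or gain of signal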;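 on AC50: PBMC superantigen activated with SEB plus TSST-1 one hour after compound addition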
How it was run: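 Compound added to 75,000 PBMC/well for 1 h; SEB and TSST-1 then added at 20 ng/mL final each; 90 h incubation; Alamar Blue 6 h; read 546/580 nm ex/em. Activity fitted bidirectionally relative to DMSO baseline.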

[11] = read-out: Interleukin-8 (IL8), CXCL8 (gene 3576); test: BSK_SAg_IL8: BioMAP Diversity Plus: SAg Assay for Interleukin-8 (IL8) Biomarker Activity (AID 2283094); conditions: primary human HUVEC with PBMC; actives raise or lower the signal
How it was run: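 ELISA read-out of IL-8 in a primary human vascular co-culture (umbilical vein endothelium plus PBMC), taken 24 h after compound addition. Values derive from bidirectional fits against DMSO negative controls.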

[12] = BSK_SAg_Proliferation: Cell Proliferation Assessment in the BioMAP Diversity Plus: SAg Assay (AID 2283095); conditions: primary human HUVEC with PBMC;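 further: relative cell number as total protein by SRB absorbance in sub-confluent culture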
How it was run: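 Cells (endothelium plus PBMC, human primary) were dosed with chemical, cultured 96 h, fixed in 10% TCA and stained with 0.1% SRB. Absorbance at 560 nm gave relative protein, fitted bidirectionally relative to DMSO.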

[13] = BSK_SAg_SRB: Viability Assessment in the BioMAP Diversity Plus: SAg Assay (AID 2283096); conditions: primary human HUVEC with PBMC;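 further: cells read one day after compound addition; hits may be either gain or loss of signal compared with DMSO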
How it was run: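 Total protein by sulforhodamine B staining, 24 h after dosing, in HUVEC–PBMC co-culture; DMSO-referenced bidirectional fitting.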

CD38, CD38 (gene 952) = test: BSK_SAg_CD38: BioMAP Diversity Plus: SAg Assay for CD38 Biomarker Activity (AID 2283087); conditions: primary human HUVEC with PBMC; actives raise or lower the signal
How it was run: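 Human HUVEC plus PBMC co-culture stimulated with superantigen; CD38 measured by ELISA 24 h after chemical dosing. Fluorescence read-out, bidirectional fit against DMSO; cytotoxicity tracked in parallel by SRB and Alamar Blue.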

Measured: AC50

Tumor necrosis factor (Homo sapiens), sequence (P01375 whole entry, looked up): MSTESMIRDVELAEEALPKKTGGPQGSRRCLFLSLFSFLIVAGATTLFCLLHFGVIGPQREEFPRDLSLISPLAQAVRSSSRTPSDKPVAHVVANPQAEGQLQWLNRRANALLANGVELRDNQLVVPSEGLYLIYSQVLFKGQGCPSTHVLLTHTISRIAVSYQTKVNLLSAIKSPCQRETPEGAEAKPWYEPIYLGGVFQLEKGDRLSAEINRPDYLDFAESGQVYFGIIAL
E-selectin (Homo sapiens), sequence (P16581 whole entry, looked up): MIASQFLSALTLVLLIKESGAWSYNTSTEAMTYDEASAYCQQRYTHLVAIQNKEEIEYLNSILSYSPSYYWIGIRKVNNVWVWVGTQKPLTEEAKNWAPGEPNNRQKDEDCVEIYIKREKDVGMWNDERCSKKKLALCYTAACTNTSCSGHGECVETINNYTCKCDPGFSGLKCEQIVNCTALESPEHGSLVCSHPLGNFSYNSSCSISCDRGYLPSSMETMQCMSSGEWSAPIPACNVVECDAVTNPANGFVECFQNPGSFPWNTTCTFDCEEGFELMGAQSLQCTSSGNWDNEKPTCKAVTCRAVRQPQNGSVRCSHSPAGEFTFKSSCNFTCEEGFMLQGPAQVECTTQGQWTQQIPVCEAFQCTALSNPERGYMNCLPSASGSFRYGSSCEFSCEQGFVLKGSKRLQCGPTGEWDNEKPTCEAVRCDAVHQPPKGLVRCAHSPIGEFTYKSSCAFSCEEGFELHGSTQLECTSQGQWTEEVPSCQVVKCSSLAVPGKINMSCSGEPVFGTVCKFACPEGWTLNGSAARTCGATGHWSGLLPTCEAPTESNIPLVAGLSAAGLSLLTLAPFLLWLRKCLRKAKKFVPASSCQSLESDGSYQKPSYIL

FC1CC(F)(F)C(F)(F)C1(F)F (centres undefined)
inactive: [1] | [2] | [3] | [4] | [5] | [6] | CD40, CD40 (gene 958) | CD69, CD69 (gene 969) | [7] | [8] | [9] | [10] | [11] | [12] | [13]

OCCCC(F)(F)C(F)(F)C(F)(F)C(F)(F)C(F)(F)C(F)(F)C(F)(F)F
inactive: [2]
active: [1] 44.7 µM and 44.2 µM | [3] 46 µM and 47.8 µM | [4] 49.9 µM and 45.5 µM | [5] 48 µM and 25.8 µM | CD38, CD38 (gene 952) 47.1 µM and 49.3 µM | CD40, CD40 (gene 958) 48 µM and 50.1 µM | CD69, CD69 (gene 969) 42.4 µM and 41.7 µM | [7] 43.2 µM and 46.3 µM | [8] 44.2 µM and 38.8 µM | [9] 54 µM and 50.8 µM | [10] 14.4 µM and 14.8 µM | [11] 23.3 µM and 50.1 µM | [12] 16.8 µM and 16.3 µM | [13] 51.4 µM and 44.9 µM

FC(F)(F)C(F)(F)C(F)(F)CI
inactive: [1] | [2] | [3] | [4] | [5] | CD38, CD38 (gene 952) | CD40, CD40 (gene 958) | CD69, CD69 (gene 969) | [7] | [8] | [9] | [10] | [11] | [12] | [13]

CCc1c(Br)c(Br)c(Br)c(Br)c1Br
inactive: [1] | [2] | [3] | [4] | [5] | [6] | CD40, CD40 (gene 958) | CD69, CD69 (gene 969) | [7] | [8] | [9] | [11] | [12] | [13]

O=C(O)C(F)(F)C(F)(F)C(F)(F)C(F)(F)C(F)(F)C(F)(F)C(F)(F)C(F)(F)C(F)(F)C(F)(F)C(F)(F)C(F)(F)C(F)(F)F
active: CD40, CD40 (gene 958) 869 nM
inactive: [1] | [2] | [3] | [4] | [5] | CD40, CD40 (gene 958) | CD69, CD69 (gene 969) | [7] | [8] | [9] | [11] | [12] | [13]

CC(C)(C)C(=O)CC(=O)C(F)(F)C(F)(F)C(F)(F)F
active: [2] 30 µM | [8] 41.1 µM
inactive: [1] | [2] | [3] | [4] | [5] | [6] | CD40, CD40 (gene 958) | CD69, CD69 (gene 969) | [7] | [8] | [9] | [11] | [12] | [13]
